Data published in PubChem BioAssay (NCI).
“And” between values parts separate entries of the source, which are not always exact repeats. Equal values may be shown once. This is part of a sample that, as a whole, favours compounds with a hit. Of some 83,000 tested, about 20% had one in any assay.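 48-hour exposure, single concentration, 96-well plates; percent growth endpoint where 0 means no net growth. Active: below 10.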 The source made the active and inactive calls.

Columns and labels:
Assay in all cases: NCI-60 one-dose screen, 48 h (100 = growth as untreated, 0 = no growth, -100 = all killed)
Conditions in all cases: 10 µM unless noted
SK-MEL-2 melanoma = test system: SK-MEL-2 melanoma
EKVX NSCLC = test system: EKVX NSCLC
SN12C renal = test system: SN12C renal
UO-31 renal = test system: UO-31 renal
TK-10 renal = test system: TK-10 renal
ACHN renal = test system: ACHN renal
CAKI-1 renal = test system: CAKI-1 renal
A498 renal = test system: A498 renal
HL-60(TB) leukemia = test system: HL-60(TB) leukemia
MOLT-4 leukemia = test system: MOLT-4 leukemia
SR leukemia = test system: SR leukemia
RPMI-8226 leukemia = test system: RPMI-8226 leukemia
OVCAR-8 ovarian = test system: OVCAR-8 ovarian
OVCAR-4 ovarian = test system: OVCAR-4 ovarian
SK-OV-3 ovarian = test system: SK-OV-3 ovarian
OVCAR-3 ovarian = test system: OVCAR-3 ovarian
HS 578T breast = test system: HS 578T breast
CCRF-CEM leukemia = test system: CCRF-CEM leukemia
OVCAR-5 ovarian = test system: OVCAR-5 ovarian
IGROV1 ovarian = test system: IGROV1 ovarian

Measured: growth

CCCCOCCOP(=O)(OCCOCCCC)OCCOCCCC
inactive: SK-MEL-2 melanoma 114% | EKVX NSCLC 97.7% | SN12C renal 98% | UO-31 renal 100% | TK-10 renal 96.1% | ACHN renal 102% | CAKI-1 renal 98% | A498 renal 89.1% | HL-60(TB) leukemia 84.1% | MOLT-4 leukemia 92.3% | SR leukemia 98.9% | RPMI-8226 leukemia 115% | OVCAR-8 ovarian 107% | OVCAR-4 ovarian 114% | SK-OV-3 ovarian 101% | OVCAR-3 ovarian 118% | HS 578T breast 95.5%

COc1ccc(O)c2c(=O)c3c(OC)cc4c(c3oc12)[C@@H]1C=CO[C@@H]1O4
active: SK-MEL-2 melanoma 6.45% | EKVX NSCLC 6.71% | ACHN renal 5.59% | SR leukemia -6.56%
inactive: SN12C renal 73.1% | UO-31 renal 51.9% | TK-10 renal 36.8% | CAKI-1 renal 35.9% | A498 renal 87% | HL-60(TB) leukemia 65.8% | CCRF-CEM leukemia 92.6% | RPMI-8226 leukemia 63.5% | OVCAR-8 ovarian 50.6% | OVCAR-5 ovarian 55.2% | OVCAR-4 ovarian 40.8% | SK-OV-3 ovarian 35.6% | IGROV1 ovarian 16.3% | OVCAR-3 ovarian 52% | HS 578T breast 114%

O=C(O)C1C(C(=O)O)C2(Cl)C(Cl)=C(Cl)C1(Cl)C2(Cl)Cl (stereo not given)
inactive: SK-MEL-2 melanoma 108% and 113% | EKVX NSCLC 90.4% and 118% | SN12C renal 103% and 101% | UO-31 renal 73.1% and 92.2% | TK-10 renal 116% and 107% | ACHN renal 99.9% | CAKI-1 renal 116% | A498 renal 102% and 101% | HL-60(TB) leukemia 95.1% | MOLT-4 leukemia 115% and 106% | SR leukemia 104% and 118% | OVCAR-8 ovarian 107% and 101% | OVCAR-5 ovarian 91.4% and 108% | OVCAR-4 ovarian 105% and 110% | SK-OV-3 ovarian 103% and 107% | OVCAR-3 ovarian 99.8% and 112%
1.8% (active) and 114% (inactive): CCRF-CEM leukemia

C[C@]12CCC(=O)C[C@@H]1CC[C@@H]1[C@@H]2CC[C@]2(C)[C@@H](OC(=O)N(CCCl)N=O)CC[C@@H]12
active: ACHN renal 9.18% | CAKI-1 renal 5.32% | HL-60(TB) leukemia -10.5% | IGROV1 ovarian -29.7%
inactive: SK-MEL-2 melanoma 17.7% | EKVX NSCLC 69.9% | SN12C renal 24% | UO-31 renal 25.4% | TK-10 renal 32.9% | A498 renal 43.5% | CCRF-CEM leukemia 14.7% | MOLT-4 leukemia 13.3% | RPMI-8226 leukemia 17.4% | OVCAR-8 ovarian 27.8% | OVCAR-5 ovarian 42.6% | OVCAR-4 ovarian 72.6% | SK-OV-3 ovarian 16.1% | OVCAR-3 ovarian 49.5% | HS 578T breast 35.7%

C[C@H](O)CCC(=O)c1ccoc1
inactive: SK-MEL-2 melanoma 110% | EKVX NSCLC 104% | SN12C renal 96.9% | UO-31 renal 98.9% | TK-10 renal 103% | ACHN renal 114% | CAKI-1 renal 101% | A498 renal 103% | HL-60(TB) leukemia 99.4% | CCRF-CEM leukemia 98.1% | MOLT-4 leukemia 98.2% | RPMI-8226 leukemia 97.8% | OVCAR-8 ovarian 97.7% | OVCAR-5 ovarian 106% | OVCAR-4 ovarian 117% | SK-OV-3 ovarian 113% | IGROV1 ovarian 113% | OVCAR-3 ovarian 109% | HS 578T breast 97.1%

O=C1CN2CCC1CC2
inactive: SK-MEL-2 melanoma 101% | EKVX NSCLC 109% | SN12C renal 106% | UO-31 renal 84.6% | TK-10 renal 106% | ACHN renal 101% | CAKI-1 renal 103% | A498 renal 72.2% | HL-60(TB) leukemia 94% | MOLT-4 leukemia 100% | SR leukemia 100% | RPMI-8226 leukemia 109% | OVCAR-8 ovarian 106% | OVCAR-5 ovarian 101% | OVCAR-4 ovarian 109% | SK-OV-3 ovarian 105% | IGROV1 ovarian 108% | OVCAR-3 ovarian 107% | HS 578T breast 101%

CCN1C(=O)NC(=O)C(C)(N2C(=O)c3c(F)c(F)c(F)c(F)c3C2=O)C1=O (stereo not given)
inactive: SK-MEL-2 melanoma 16.8% | EKVX NSCLC 104% | SN12C renal 33.6% | UO-31 renal 25.1% | TK-10 renal 34.5% | A498 renal 99.2% | CCRF-CEM leukemia 19.5% | OVCAR-5 ovarian 42.7% | SK-OV-3 ovarian 96.9%
active: ACHN renal -57.7% | CAKI-1 renal -46.7% | HL-60(TB) leukemia -70.3% | MOLT-4 leukemia -51.3% | SR leukemia -64.6% | OVCAR-8 ovarian 3.31% | OVCAR-4 ovarian 1.91% | OVCAR-3 ovarian -89.9%

Cn1cc(C(=O)C[n+]2ccccc2)c2ccccc21
inactive: SK-MEL-2 melanoma 104% | EKVX NSCLC 65.4% | SN12C renal 101% | UO-31 renal 98% | TK-10 renal 115% | ACHN renal 109% | CAKI-1 renal 99.5% | A498 renal 84.8% | HL-60(TB) leukemia 98.8% | CCRF-CEM leukemia 96.6% | MOLT-4 leukemia 103% | RPMI-8226 leukemia 98.2% | OVCAR-8 ovarian 114% | OVCAR-5 ovarian 105% | OVCAR-4 ovarian 90.4% | SK-OV-3 ovarian 101% | IGROV1 ovarian 103% | OVCAR-3 ovarian 109%
